PubChem BioAssay AID1578 (Sanford-Burnham Center for Chemical Genomics, 2009)
The whole screen tested about 290,000 compounds, of which about 3,000 (1%) were called active. The sample holds actives, similar compounds and a random draw of the others, so the mix is not that of the screen. Rule as the data show it: active = inhibition mostly above about 36% (no sharp cut-off); inactive = mostly below about 34%.

Test: inhibition of NOD1-driven NF-kB reporter – cell-based, luminescence, uHTS, primary screen (AID 1578);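 also: HEK-293T reporter cells stimulated with the NOD1 agonist gamma-tri-DAP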
Conditions: NOD1-driven NF-kB luciferase reporter cells, at 4 µM, stronger effect = higher value

**Q.** Which inhibition does the source give for `CCOc1ccc(C(=O)OCc2nnc(-c3cccs3)o2)cc1OC` here?
**A.** -3.4% (inactive)

**Q.** With `O=C(Nc1ccc(-c2n[nH]c(=S)o2)cc1)c1ccccc1Cl` as the molecule, how does the inhibition read?
**A.** -4.7% (inactive)

**Q.** For `COc1ccc(C(C(=O)NC2CCCCC2)N(C(=O)c2snc(C(N)=O)c2N)c2ccc(OC)cc2OC)cc1` (stereo not given), which inhibition is on record?
**A.** -7.1% (inactive)

**Q.** Which inhibition does the source give for `O=C(Nc1nccs1)c1ccc(N2CCOCC2)c([N+](=O)[O-])c1` here?
**A.** -45.2% (inactive)

**Q.** Which inhibition does the source give for `CCCn1c2ccccc2c2cnn(CC(=O)NC3CCCCC3)c(=O)c21` here?
**A.** -26.9% (inactive)

**Q.** For `C(=N\Nc1ccccn1)/c1c[nH]c2ccccc12`, which inhibition is on record?
**A.** 10.9% (inactive)

**Q.** Which inhibition does the source give for `CC1=NNC(=O)C1C(c1ccc(Cl)cc1)C(C#N)C#N` (stereo not given) here?
**A.** -7.3% (inactive)

**Q.** Which inhibition does the source give for `Nc1c(Cl)ncnc1N/N=C/c1ccnc2ccccc12` here?
**A.** 8.6% (inactive)

**Q.** With `O=C1/C(=C/c2cccnc2)CC/C1=C\c1cccnc1` as the molecule, how does the inhibition read?
**A.** 5.4% (inactive)

**Q.** Which inhibition does the source give for `Oc1cccc(/C=N\Nc2nncc(-c3ccccc3)n2)c1` here?
**A.** -8.4% (inactive)

**Q.** Which inhibition does the source give for `CC(C)(C)n1nnnc1C(c1ccc(C(F)(F)F)cc1)N(Cc1ccc(F)cc1)Cc1ccco1` (stereo not given) here?
**A.** -13.2% (inactive)

**Q.** For `CCC(c1nnnn1C(C)C)N1CCN(C2CCCC2)CC1` (stereo not given), which inhibition is on record?
**A.** -14% (inactive)

**Q.** With `CCOc1ccc(CN(C)C(=O)CCl)cc1` as the molecule, how does the inhibition read?
**A.** 10.8% (inactive)

**Q.** With `CSc1nnc2c3cc(F)ccc3n(Cc3ccccc3)c2n1` as the molecule, how does the inhibition read?
**A.** -1.5% (inactive)

**Q.** Which inhibition does the source give for `CC(=O)Nc1ccc(Oc2cnccn2)cc1` here?
**A.** -8.8% (inactive)

**Q.** For `COc1cccc(/C=C2\SC(=S)N(CCCC(=O)Nc3cc(C)on3)C2=O)c1`, which inhibition is on record?
**A.** -22.5% (inactive)

**Q.** With `COc1ccc(C(=O)Nn2c(SCC(=O)NCc3ccco3)nc3ccccc3c2=O)cc1` as the molecule, how does the inhibition read?
**A.** -0.3% (inactive)

**Q.** For `Cc1ccc(Nc2nc(CSc3nnc(-c4cccnc4)n3-c3ccccc3C)cs2)cc1`, which inhibition is on record?
**A.** 87% (active)

**Q.** Which inhibition does the source give for `CC12C(=O)N(Cc3ccco3)C(=O)C1C1c3ccccc3C2c2ccccc21` (stereo not given) here?
**A.** 28.8% (inactive)

**Q.** For `Cc1ccc2[nH]c(=O)c3cc(C(=O)NC(C)C)sc3c2c1`, which inhibition is on record?
**A.** -4.6% (inactive)

**Q.** Which inhibition does the source give for `Cc1ccc(C(=O)CSc2nnc3c4ccccc4nc(C(C)(C)C)n23)cc1` here?
**A.** 92.5% (active)

**Q.** Which inhibition does the source give for `Cc1ccc2cc(C#N)c(NCc3ccco3)nc2c1` here?
**A.** -2.1% (inactive)

**Q.** With `COc1ccccc1C(=O)NNC(=O)C1CCCO1` (stereo not given) as the molecule, how does the inhibition read?
**A.** -10.6% (inactive)

**Q.** For `CCS(=O)(=O)c1ccc(OC)c(N=Nc2ccc(O)c3ncccc23)c1`, which inhibition is on record?
**A.** 24.1% (inactive)

**Q.** Which inhibition does the source give for `Cc1cc(-c2ccc(C)c(S(=O)(=O)NCc3cccc(Br)c3)c2)on1` here?
**A.** -20.4% (inactive)

**Q.** For `O=C(Nc1cccnc1)Nc1ccccc1Cl`, which inhibition is on record?
**A.** -8.9% (inactive)

**Q.** Which inhibition does the source give for `CC(=O)N1CCn2c3c(c(=O)c4cc(C)ccc42)CCC31` (stereo not given) here?
**A.** -6.4% (inactive)

**Q.** For `O=C(/C=C/c1ccccc1)NC(=S)Nc1ccc(N2CCOCC2)cc1`, which inhibition is on record?
**A.** -25.8% (inactive)

**Q.** With `CC(NC(=O)OC1CCCCC1)N1C(=O)C2C3C=CC(C3)C2C1=O` (stereo not given) as the molecule, how does the inhibition read?
**A.** -1.3% (inactive)

**Q.** For `CC(C)N1CCN(Cc2nc(-c3ccccc3)cs2)CC1CCO` (stereo not given), which inhibition is on record?
**A.** -44.6% (inactive)

**Q.** Which inhibition does the source give for `Cn1c(CO)cnc1SCc1ccc(Cl)cc1` here?
**A.** -5.4% (inactive)

**Q.** Which inhibition does the source give for `O=C(CN1C(=O)/C(=C/c2ccccc2F)Sc2ccccc21)NCc1cccnc1` here?
**A.** 59.2% (active)

**Q.** For `COc1ccc(NC(=O)c2cc(-c3cc(Cl)ccc3O)n[nH]2)c(OC)c1`, which inhibition is on record?
**A.** -3.3% (inactive)

**Q.** With `Cc1ccc(Nc2nc(N)nc(CN3CCCCCC3)n2)c(C)c1` as the molecule, how does the inhibition read?
**A.** -23.1% (inactive)

**Q.** For `NC(=O)CCc1nc2cc(C(F)(F)F)ccc2n(Cc2ccccc2)c1=O`, which inhibition is on record?
**A.** -13% (inactive)

**Q.** Which inhibition does the source give for `CS(=O)(=O)N(CCC#N)Cc1ccc(C=O)o1` here?
**A.** -32.9% (inactive)

**Q.** For `O=C(NCCN1C(=O)S/C(=C\c2ccc(Cl)cc2)C1=O)c1ccc(F)c(S(=O)(=O)N2CCOCC2)c1`, which inhibition is on record?
**A.** -0.6% (inactive)

**Q.** For `C=C1CCC[C@]2(C)C[C@H]3OC(=O)C(CN4CCCCC4CO)[C@H]3CC12` (stereo not given in full), which inhibition is on record?
**A.** 80.3% (active)

**Q.** Which inhibition does the source give for `Cc1ccc2cc(CCl)c(Cl)nc2c1` here?
**A.** 50.2% (active)

**Q.** For `COc1ccccc1N1CCN(/N=C/c2cc(Br)ccc2F)CC1`, which inhibition is on record?
**A.** -42.6% (inactive)

**Q.** With `CC(=O)c1cccc(NC(=O)Nc2ccc(C(=O)N3CCOCC3)cc2)c1` as the molecule, how does the inhibition read?
**A.** 5.9% (inactive)

**Q.** For `COc1cc2[nH]c(C(=O)NN)c(N)c2cc1OC`, which inhibition is on record?
**A.** -7.9% (inactive)

**Q.** Which inhibition does the source give for `C=CCn1c(SCCCc2ccccc2)nc2c1c(=O)[nH]c(=O)n2C` here?
**A.** -1.2% (inactive)

**Q.** With `O=C(N/N=C/c1ccc(OC(=O)c2ccccc2)cc1)c1cccnc1` as the molecule, how does the inhibition read?
**A.** -4.5% (inactive)

**Q.** For `Cc1cccc(NC(=S)NC(=O)c2oc3ccccc3c2C)n1`, which inhibition is on record?
**A.** -35.5% (inactive)

**Q.** For `CCC(C)C(Nc1ncnc2scc(-c3ccccc3)c12)C(=O)O` (stereo not given), which inhibition is on record?
**A.** -21% (inactive)

**Q.** With `CC1=CN2C(=N)/C(=C/c3ccco3)C(=O)N=C2S1` as the molecule, how does the inhibition read?
**A.** -63.4% (inactive)

**Q.** For `COc1cc(/C=C(\NC(C)=O)C(=O)NC(C)(C)CC(C)(C)C)ccc1OC(C)=O`, which inhibition is on record?
**A.** -17.3% (inactive)

**Q.** Which inhibition does the source give for `NC(=O)c1ccc(NC(=O)CCNC(=O)c2ccco2)cc1` here?
**A.** 0% (inactive)

**Q.** For `O=C1c2ccccc2C(=O)N1CCCC(=O)N1CCCc2ccccc21`, which inhibition is on record?
**A.** -23.6% (inactive)

**Q.** For `CCOC(=O)c1cnn(-c2ccccc2)c1-n1cccc1C(=O)C(=O)Nc1ccccc1`, which inhibition is on record?
**A.** -28.7% (inactive)

**Q.** With `COC(=O)c1ccc2nc(-c3cccc(N)c3)cn2c1` as the molecule, how does the inhibition read?
**A.** 40.5% (inactive)

**Q.** Which inhibition does the source give for `NC(=O)C1=C[C@@H](c2csc3ccccc23)C[C@@H](OCCCCO)O1` here?
**A.** -3.6% (inactive)

**Q.** Which inhibition does the source give for `O=C(COC(=O)c1ccc(Cl)c([N+](=O)[O-])c1)NC1CCCC1` here?
**A.** 3.2% (inactive)

**Q.** Which inhibition does the source give for `O=C1C(N2CCOCC2)=C(n2nnc3ccccc32)C(=O)c2ccccc21` here?
**A.** 101% (active)

**Q.** Which inhibition does the source give for `COCc1cc(N2CCOCC2)nc(SCc2ccc(Cl)cc2)n1` here?
**A.** 52.1% (active)

**Q.** For `CC/C(=N\NC(=O)c1ccc(Br)cc1)c1ccccc1`, which inhibition is on record?
**A.** -30.9% (inactive)

**Q.** With `CC(C)CCN1CCN(Cc2cccn2-c2nccs2)CC1CCO` (stereo not given) as the molecule, how does the inhibition read?
**A.** -20.1% (inactive)

**Q.** For `Oc1cc2c(cc1CN1CCN(c3cccc(C(F)(F)F)c3)CC1)CCC2`, which inhibition is on record?
**A.** 19.7% (inactive)

**Q.** Which inhibition does the source give for `Cc1ccc2c(c1)cc(CN(Cc1cccnc1)C(=O)NCc1ccccc1)c1nnnn12` here?
**A.** -2.2% (inactive)
